# Source: PMC4552634, “A New Set of Chemical Starting Points with Plasmodium falciparum Transmission-Blocking Potential for Antimalarial Drug Discovery” (PLoS ONE, 2015)
# Out of some 13,000 compounds screened, about 3,200 (25%) showed an effect of 50% or more. This is one part of the list.
# Tested on: P. falciparum stage V gametocytes
# Set-up: BacTiter-Glo ATP luminescence viability of purified stage V gametocytes in 384-well plates, per cent inhibition versus DMSO
# Settings: 48 h, 5 µM; inhibitor
row,SMILES,% Inhibition
1,CC(=O)Nc1ccc(S(=O)(=O)Nc2ccc(Nc3nc(C)cc(N(C)C)n3)cc2)cc1 [TCMDC-124951],-47.31%
2,O=C(O)C(F)(F)F.c1ccc(CNCc2ccc(-c3ccc(-c4nc5ccccc5[nH]4)cc3)cc2)cc1 [TCMDC-132711],-28.39%
3,CN(C)S(=O)(=O)n1ccc2c3c(N)nc(N)nc3ccc21 [TCMDC-137973],-6.92%
4,NS(=O)(=O)c1cccc(-c2ccc3ncc(N4CCOCC4)nc3c2)c1 [TCMDC-134052],73.87%
5,CC(O)C(=O)O.CCOc1ccc2nc3cc(N)ccc3c(N)c2c1 [TCMDC-123983],24.81%
6,COc1cc(NCC(CN)Cc2ccc3c(c2)OCO3)nc2ccccc12.Cl (stereo not drawn) [TCMDC-140387],69.08%
7,CCCc1c(Cl)cc(CNCCCNc2nc3ccncc3[nH]2)cc1Cl [TCMDC-140509],47.86%
8,CCCc1cc(Cc2cnc(N)nc2N)cc(OC)c1OC [TCMDC-137647],0.312%
9,Cc1c(C)n(C2CCCC2)c2ncnc(OC3CCN(CC(=O)NC4CC4)CC3)c12 [TCMDC-133310],-5.87%
10,CN1CCC(c2csc3ccc(NC(=O)Nc4ccc(-c5ccncc5)c5ccccc45)cc23)CC1 [TCMDC-139229],21.21%
11,CC1(C)N=C(N)N=C(N)N1c1cccc(I)c1 [TCMDC-138037],-1.195%
12,COc1cc(F)c2ncc(Cl)c(C(O)CN3CCC(NC(=O)c4ccc5c(c4)NC(=O)CS5)CC3)c2c1 (stereo not drawn) [TCMDC-135908],-70.28%
13,COc1ccccc1C(=O)C1CCCN(C(=O)c2ccccc2C(F)(F)F)C1 (stereo not drawn) [TCMDC-124693],-57%
14,N=c1n(CCN2CCCCC2)c2ccccc2n1CC(O)c1cccc(Br)c1 (stereo not drawn) [TCMDC-125140],60.98%
15,O=C(NCCN1CCCCC1)c1ccc(Nc2nccc(Nc3ccc(Oc4ccccc4)cc3)n2)cc1 [TCMDC-138608],-29.44%
16,Cc1cc(C(=O)Nc2ccc(-c3ccccc3)cc2)no1 [TCMDC-124865],48.28%
17,CC(=O)N1N=C(c2ccc(F)cc2)Sc2c1nc(C1CCCCC1)n2C(C)=O [TCMDC-125190],77.23%
18,COc1ccc(NC(=O)CCNc2cc(C)nc(NCCOc3ccccc3)n2)cc1 [TCMDC-134876],16.63%
19,O=C1OC2(CN1CC1CCN(Cc3ccc(-n4ccnc4)cc3)C1)c1ccccc1-c1ccccc12 (stereo not drawn) [TCMDC-136314],22.25%
20,CC1(CCc2ccccc2)N=C(N)N=C(N)C1c1ccc(Cl)c(Cl)c1 (stereo not drawn) [TCMDC-136376],33.71%
21,COc1ccc2nccc([C@@H](O)CN3CCC(NCc4cc5ccccn5n4)CC3)c2c1 [TCMDC-141025],65.1%
22,NC(=NC1CC1)c1ccc2nc(CCCCCc3nc4ccc(C(N)=NC5CC5)cc4[nH]3)[nH]c2c1 [TCMDC-137236],9.891%
23,Cc1cc(-c2nc3ccc(C(=O)NCc4ccccc4)cc3n2C2CCN(C(=O)c3ccc(-c4ccccc4)cc3)CC2)ccn1 [TCMDC-135884],25.38%

row,SMILES,% Inhibition
1,N=c1sc2ccccc2n1CC(O)c1ccc(Cl)c(Cl)c1 (stereo not drawn) [TCMDC-124031],27.67%
2,COc1ccc(Nc2nc(C)cc(NCc3ccc(-c4c(C)noc4C)cc3)n2)cc1 [TCMDC-134024],-1.002%
3,CC(C)(C)c1ccc(NC(=O)c2cccc(CN3CCCN(CC4CCCCC4)CC3)c2)cc1 [TCMDC-135980],-75.44%
4,NC1=NC(c2ccccc2)(c2ccccc2)C(=O)N1CCCCc1ccccc1 [TCMDC-136488],3.475%
5,CC1(C)CCCN(C(=O)c2cccc(-n3nc(-c4ccc(Cl)cc4)cc3N)c2)C1 [TCMDC-134042],-38.1%
6,N=C(N)c1ccc(-c2cc3ccc(C(=N)N)cc3[nH]2)cc1 [TCMDC-123458],53.3%
7,Cc1nc2ccccc2c(=O)n1/N=C/c1ccccc1[N+](=O)[O-] [TCMDC-125512],2.657%
8,COc1cc(Cc2cnc(N)nc2N)cc(OCCCCNS(=O)(=O)C(F)(F)F)c1OC [TCMDC-137348],8.081%
9,COc1ccc(CNCc2ccc(-c3cccc(-c4nc5ccccc5[nH]4)c3)cc2)cc1.O=C(O)C(F)(F)F [TCMDC-132546],33.45%
10,CCNc1cc(C(=O)N[C@@H](Cc2ccccc2)[C@H](O)CNCc2cc(C#N)ccc2OC)cc(N2CCCC2=O)c1 [TCMDC-141684],32.6%
11,COc1ccc2ncc(F)c(CCN3C4CCC3CC(NCc3cc5c(cn3)OCS5)C4)c2n1 (stereo not drawn) [TCMDC-135637],24.95%
12,CN(CC(=O)Nc1cc(C(F)(F)F)ccc1-n1cncn1)Cc1ccc2ccccc2c1 [TCMDC-125257],-1.841%
13,Cc1ccc(C(=O)Cn2nc(-c3ccc(C)c(S(=O)(=O)N4CCCCC4)c3)ccc2=O)cc1 [TCMDC-124714],32.41%
14,COc1ccc(NC(=O)/C=C/c2ccccc2Cl)cc1OCCN1CCC(NCc2cccnc2)CC1 [TCMDC-140758],-13.35%
15,C=CCc1cc(Cc2cnc(N)nc2N)cc(CCC)c1O [TCMDC-138048],-56.02%
16,N#Cc1cnc2cc(-c3cnc(CNCCN4CCOCC4)s3)ccc2c1Nc1ccc(Oc2ccccc2)cc1 [TCMDC-138611],2.275%
17,CC(=O)Nc1ccc(C(=O)Nc2cccc(-c3ccc(-c4nc5c(C)cccc5[nH]4)cc3)c2)cn1 [TCMDC-136823],57.24%
18,CC(C)Nc1nc(NCCc2cnc[nH]2)nc(NCc2cccc3ccccc23)n1 [TCMDC-139736],1.941%
19,Cc1nc(N)nc(N)c1CCCOc1cccc(Cl)c1 [TCMDC-138067],-4.32%
20,COc1ccc2c(c1CNCCCCCCNCc1c(OC)ccc3c1CCCC3)CCCC2 [TCMDC-137817],117.4%
21,CC(C)c1cccc(C(NC(=O)[C@H]2Cc3ccccc3CN2C(=O)c2cccc(N3CCOCC3)c2)C2CCCC2)c1 (stereo partly drawn) [TCMDC-138264],2.743%
22,O=C(Nc1ccc(F)c(F)c1)c1ccc(CN2CCCN(Cc3cccc(O)c3)CC2)cc1 [TCMDC-136390],-4.727%
